# PMC7862700, “An all-to-all approach to the identification of sequence-specific readers for epigenetic DNA modifications on cytosine”
# Assays:
# Experiment in all cases: DAPPL (digital affinity profiling via proximity ligation, sequencing); 10 mM Tris-HCl pH 7.5, 50 mM NaCl, 1 mM DTT, 4% glycerol, room temperature, 30 min; GST-TFs on glutathione beads, 16-mer random dsDNA library, 0.1% formaldehyde crosslink after washing; high values mean tight binding
# FLI1 = target: T1, FLI1 (Homo sapiens, UniProt Q01543 1-452); conditions: protein: recombinant; tags: N-terminal GST; dsDNA, one strand shown
# T1 sequence: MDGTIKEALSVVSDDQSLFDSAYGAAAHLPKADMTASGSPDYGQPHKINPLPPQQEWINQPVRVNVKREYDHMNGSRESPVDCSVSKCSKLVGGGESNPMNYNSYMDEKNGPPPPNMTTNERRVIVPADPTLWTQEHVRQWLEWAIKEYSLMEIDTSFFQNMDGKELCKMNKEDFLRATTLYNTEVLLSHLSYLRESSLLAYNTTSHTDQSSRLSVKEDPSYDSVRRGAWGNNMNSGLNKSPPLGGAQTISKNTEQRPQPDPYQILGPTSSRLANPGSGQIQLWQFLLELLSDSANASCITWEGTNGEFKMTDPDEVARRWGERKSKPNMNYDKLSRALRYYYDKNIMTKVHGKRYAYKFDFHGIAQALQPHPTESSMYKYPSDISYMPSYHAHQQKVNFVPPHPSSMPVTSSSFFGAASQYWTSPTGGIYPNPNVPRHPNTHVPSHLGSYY
# Procedure, shortened: (§1)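 Yeast served to express human transcription factors as GST fusions, which were then captured on glutathione beads and labelled with DNA barcodes. Pooled with a tag-only sample, they were incubated with 200 nmole of a 16-mer random double-stranded DNA library for 30 min at room temperature in Tris/NaCl/DTT/glycerol buffer, washed, crosslinked with 0.1% formaldehyde, ligated by proximity, amplified by PCR and sequenced. Dividing each hexamer's read frequency for a factor by its frequency for the tag-only sample gives the binding signal.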
# ELK1 = target: T2, ELK1 (Homo sapiens, UniProt P19419 1-428); conditions: protein: recombinant; tags: N-terminal GST; dsDNA, one strand shown
# T2 sequence: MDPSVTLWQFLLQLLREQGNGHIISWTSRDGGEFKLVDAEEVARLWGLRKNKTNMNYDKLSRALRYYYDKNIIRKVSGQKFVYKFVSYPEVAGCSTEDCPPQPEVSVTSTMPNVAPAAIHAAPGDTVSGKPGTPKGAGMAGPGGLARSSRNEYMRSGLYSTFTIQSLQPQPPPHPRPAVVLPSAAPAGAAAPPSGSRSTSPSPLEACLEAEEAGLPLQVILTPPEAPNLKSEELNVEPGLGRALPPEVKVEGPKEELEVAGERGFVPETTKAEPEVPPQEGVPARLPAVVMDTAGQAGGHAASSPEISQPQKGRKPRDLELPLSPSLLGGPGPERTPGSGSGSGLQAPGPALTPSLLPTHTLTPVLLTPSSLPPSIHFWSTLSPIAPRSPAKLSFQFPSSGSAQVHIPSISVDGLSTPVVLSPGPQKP
# Procedure, shortened: as §1
# GABPA = target: T3, GABPA (Homo sapiens, UniProt Q06546 1-454); conditions: protein: recombinant; tags: N-terminal GST; dsDNA, one strand shown
# T3 sequence: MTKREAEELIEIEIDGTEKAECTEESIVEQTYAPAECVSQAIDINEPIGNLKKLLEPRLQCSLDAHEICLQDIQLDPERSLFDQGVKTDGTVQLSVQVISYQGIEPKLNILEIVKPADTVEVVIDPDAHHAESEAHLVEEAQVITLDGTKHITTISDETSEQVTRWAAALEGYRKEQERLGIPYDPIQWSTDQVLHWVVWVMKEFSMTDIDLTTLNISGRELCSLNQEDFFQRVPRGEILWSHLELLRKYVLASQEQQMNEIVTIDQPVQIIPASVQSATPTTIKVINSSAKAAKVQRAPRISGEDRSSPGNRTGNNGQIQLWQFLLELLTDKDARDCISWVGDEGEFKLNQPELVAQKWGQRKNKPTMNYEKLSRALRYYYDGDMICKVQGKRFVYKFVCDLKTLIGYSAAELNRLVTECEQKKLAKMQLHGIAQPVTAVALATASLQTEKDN
# Procedure, shortened: as §1
# ERG = target: T4, ERG (Homo sapiens, UniProt P11308 1-479); conditions: protein: recombinant; tags: N-terminal GST; dsDNA, one strand shown
# T4 sequence: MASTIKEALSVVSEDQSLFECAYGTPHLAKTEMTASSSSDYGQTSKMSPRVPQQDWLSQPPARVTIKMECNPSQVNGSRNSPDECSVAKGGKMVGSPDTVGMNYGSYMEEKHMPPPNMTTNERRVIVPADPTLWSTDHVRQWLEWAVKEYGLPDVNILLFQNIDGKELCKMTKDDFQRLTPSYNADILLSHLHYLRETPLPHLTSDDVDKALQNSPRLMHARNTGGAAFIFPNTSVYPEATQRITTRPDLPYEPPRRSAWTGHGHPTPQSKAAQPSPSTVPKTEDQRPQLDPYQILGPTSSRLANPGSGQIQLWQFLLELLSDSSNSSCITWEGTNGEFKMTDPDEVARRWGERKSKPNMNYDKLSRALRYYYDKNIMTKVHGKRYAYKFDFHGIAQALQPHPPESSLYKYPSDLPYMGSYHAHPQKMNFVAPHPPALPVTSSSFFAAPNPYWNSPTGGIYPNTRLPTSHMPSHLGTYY
# Procedure, shortened: as §1
# ELF1 = ELF1 (Homo sapiens, UniProt P32519 1-619); conditions: protein: recombinant; tags: N-terminal GST; dsDNA, one strand shown
# Procedure, shortened: as §1
# EHF = target: T5, EHF (Homo sapiens, UniProt Q9NZC4 1-300); conditions: protein: recombinant; tags: N-terminal GST; dsDNA, one strand shown
# T5 sequence: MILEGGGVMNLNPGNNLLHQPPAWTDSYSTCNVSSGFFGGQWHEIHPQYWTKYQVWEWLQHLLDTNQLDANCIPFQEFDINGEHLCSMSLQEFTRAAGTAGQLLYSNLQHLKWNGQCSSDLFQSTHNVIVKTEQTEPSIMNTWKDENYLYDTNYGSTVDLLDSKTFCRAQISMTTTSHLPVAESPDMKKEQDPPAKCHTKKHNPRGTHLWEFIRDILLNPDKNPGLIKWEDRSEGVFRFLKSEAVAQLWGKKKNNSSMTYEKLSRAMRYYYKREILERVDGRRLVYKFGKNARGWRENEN
# Procedure, shortened: as §1
# SPI1 = SPI1 (Homo sapiens, UniProt P17947 1-270); conditions: protein: recombinant; tags: N-terminal GST; dsDNA, one strand shown
# Procedure, shortened: as §1
# SPIB = SPIB (Homo sapiens, UniProt Q01892 1-262); conditions: protein: recombinant; tags: N-terminal GST; dsDNA, one strand shown
# Procedure, shortened: as §1
# ELK3 = target: T6, ELK3 (Homo sapiens, UniProt P41970 1-407); conditions: protein: recombinant; tags: N-terminal GST; dsDNA, one strand shown
# T6 sequence: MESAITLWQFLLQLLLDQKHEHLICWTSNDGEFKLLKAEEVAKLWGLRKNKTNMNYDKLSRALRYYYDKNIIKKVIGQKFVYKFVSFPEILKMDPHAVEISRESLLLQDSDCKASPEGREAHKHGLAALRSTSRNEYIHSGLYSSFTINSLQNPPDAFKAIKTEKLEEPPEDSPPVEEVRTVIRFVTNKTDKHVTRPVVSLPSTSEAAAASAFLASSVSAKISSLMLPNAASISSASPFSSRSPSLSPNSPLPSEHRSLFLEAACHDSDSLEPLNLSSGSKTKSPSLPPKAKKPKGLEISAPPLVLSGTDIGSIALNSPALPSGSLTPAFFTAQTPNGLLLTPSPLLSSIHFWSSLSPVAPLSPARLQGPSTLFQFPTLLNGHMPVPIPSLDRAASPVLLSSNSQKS
# Procedure, shortened: as §1
# FEV = target: T7, FEV (Homo sapiens, UniProt Q99581 1-238); conditions: protein: recombinant; tags: N-terminal GST; dsDNA, one strand shown
# T7 sequence: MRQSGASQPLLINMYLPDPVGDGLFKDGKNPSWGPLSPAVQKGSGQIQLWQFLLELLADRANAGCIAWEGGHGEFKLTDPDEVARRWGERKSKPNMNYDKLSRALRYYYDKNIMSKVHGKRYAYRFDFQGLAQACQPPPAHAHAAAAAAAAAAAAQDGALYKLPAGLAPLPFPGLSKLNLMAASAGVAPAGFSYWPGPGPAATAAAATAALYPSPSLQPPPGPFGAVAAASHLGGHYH
# Procedure, shortened: as §1
# ETV5 = ETV5 (Homo sapiens, UniProt P41161 1-510); conditions: protein: recombinant; tags: N-terminal GST; dsDNA, one strand shown
# Procedure, shortened: as §1
# HSF1 = HSF1 (Homo sapiens, UniProt Q00613 1-529); conditions: protein: recombinant; tags: N-terminal GST; chain copies: 3; dsDNA, one strand shown
# Procedure, shortened: as §1
# SPIC = target: T8, SPIC (Homo sapiens, UniProt Q8N5J4 1-248); conditions: protein: recombinant; tags: N-terminal GST; dsDNA, one strand shown
# T8 sequence: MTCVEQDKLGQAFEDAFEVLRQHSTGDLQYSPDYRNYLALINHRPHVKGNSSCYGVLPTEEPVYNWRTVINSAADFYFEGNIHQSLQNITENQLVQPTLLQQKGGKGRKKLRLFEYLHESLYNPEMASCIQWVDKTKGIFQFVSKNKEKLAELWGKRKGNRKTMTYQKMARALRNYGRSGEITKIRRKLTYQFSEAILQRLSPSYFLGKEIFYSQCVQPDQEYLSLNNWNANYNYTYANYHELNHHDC
# Procedure, shortened: as §1
# ELF4 = ELF4 (Homo sapiens, UniProt Q99607 1-663); conditions: protein: recombinant; tags: N-terminal GST; dsDNA, one strand shown
# Procedure, shortened: as §1
# ELK4 = target: T9, ELK4 (Homo sapiens, UniProt P28324-2 1-405); conditions: protein: recombinant; tags: N-terminal GST; dsDNA, one strand shown
# T9 sequence: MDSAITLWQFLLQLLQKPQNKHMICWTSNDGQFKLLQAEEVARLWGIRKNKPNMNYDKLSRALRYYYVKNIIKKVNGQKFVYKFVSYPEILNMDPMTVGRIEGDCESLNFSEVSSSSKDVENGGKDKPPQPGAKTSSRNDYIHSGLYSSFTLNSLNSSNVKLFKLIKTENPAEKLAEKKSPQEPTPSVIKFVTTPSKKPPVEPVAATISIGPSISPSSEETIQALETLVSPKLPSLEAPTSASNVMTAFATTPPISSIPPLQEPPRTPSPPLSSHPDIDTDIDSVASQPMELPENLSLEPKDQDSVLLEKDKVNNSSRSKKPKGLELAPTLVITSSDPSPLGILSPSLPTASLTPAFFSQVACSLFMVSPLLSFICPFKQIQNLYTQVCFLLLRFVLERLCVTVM
# Procedure, shortened: as §1
# ETV2 = target: T10, ETV2 (Homo sapiens, UniProt O00321 1-342); conditions: protein: recombinant; tags: N-terminal GST; dsDNA, one strand shown
# T10 sequence: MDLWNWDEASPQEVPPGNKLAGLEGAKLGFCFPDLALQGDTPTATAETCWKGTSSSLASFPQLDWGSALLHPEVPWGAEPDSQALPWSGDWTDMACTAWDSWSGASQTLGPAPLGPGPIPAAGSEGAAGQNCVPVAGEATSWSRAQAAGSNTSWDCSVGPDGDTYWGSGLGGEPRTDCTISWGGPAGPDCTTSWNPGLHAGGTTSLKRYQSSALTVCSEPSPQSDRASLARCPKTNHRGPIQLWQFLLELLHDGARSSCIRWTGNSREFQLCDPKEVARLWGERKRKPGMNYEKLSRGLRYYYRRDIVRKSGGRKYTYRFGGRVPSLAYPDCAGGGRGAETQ
# Procedure, shortened: as §1
# ELF3 = target: T11, ELF3 (Homo sapiens, UniProt P78545 1-371); conditions: protein: recombinant; tags: N-terminal GST; dsDNA, one strand shown
# T11 sequence: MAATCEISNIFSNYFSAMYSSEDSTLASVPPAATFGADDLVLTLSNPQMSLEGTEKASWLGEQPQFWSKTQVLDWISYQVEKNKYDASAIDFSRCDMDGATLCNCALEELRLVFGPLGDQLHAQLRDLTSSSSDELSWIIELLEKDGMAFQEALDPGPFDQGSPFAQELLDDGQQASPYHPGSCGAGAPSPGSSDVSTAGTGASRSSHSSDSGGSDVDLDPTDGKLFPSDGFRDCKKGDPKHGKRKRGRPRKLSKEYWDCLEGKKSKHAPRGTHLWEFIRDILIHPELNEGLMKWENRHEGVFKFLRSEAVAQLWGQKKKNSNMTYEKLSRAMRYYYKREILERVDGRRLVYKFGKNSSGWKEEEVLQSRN
# Procedure, shortened: as §1
# CRX = CRX (Homo sapiens, UniProt O43186 1-299); conditions: protein: recombinant; tags: N-terminal GST; dsDNA, one strand shown
# Procedure, shortened: as §1
# ETV1 = ETV1 (Homo sapiens, UniProt P50549 1-477); conditions: protein: recombinant; tags: N-terminal GST; dsDNA, one strand shown
# Procedure, shortened: as §1
# ELF4, sequence (Q99607 whole entry): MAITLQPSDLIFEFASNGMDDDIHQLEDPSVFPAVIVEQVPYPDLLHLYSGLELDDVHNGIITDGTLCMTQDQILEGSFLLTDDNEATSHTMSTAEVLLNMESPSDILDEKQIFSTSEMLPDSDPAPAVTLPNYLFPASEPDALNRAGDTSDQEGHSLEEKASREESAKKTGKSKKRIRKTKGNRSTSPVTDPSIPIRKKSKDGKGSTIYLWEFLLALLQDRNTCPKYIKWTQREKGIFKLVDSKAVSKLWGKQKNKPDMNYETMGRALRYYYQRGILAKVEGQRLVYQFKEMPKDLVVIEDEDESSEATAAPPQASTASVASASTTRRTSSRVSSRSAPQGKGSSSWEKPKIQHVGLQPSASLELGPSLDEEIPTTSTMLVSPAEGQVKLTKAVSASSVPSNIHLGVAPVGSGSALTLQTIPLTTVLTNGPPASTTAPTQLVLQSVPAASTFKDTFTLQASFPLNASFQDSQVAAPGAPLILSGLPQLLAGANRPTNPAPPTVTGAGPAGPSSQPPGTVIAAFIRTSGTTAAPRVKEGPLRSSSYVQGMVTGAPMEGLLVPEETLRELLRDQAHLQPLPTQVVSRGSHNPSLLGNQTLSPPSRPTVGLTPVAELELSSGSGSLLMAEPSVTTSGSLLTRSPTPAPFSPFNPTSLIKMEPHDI
# CRX, sequence (O43186 whole entry): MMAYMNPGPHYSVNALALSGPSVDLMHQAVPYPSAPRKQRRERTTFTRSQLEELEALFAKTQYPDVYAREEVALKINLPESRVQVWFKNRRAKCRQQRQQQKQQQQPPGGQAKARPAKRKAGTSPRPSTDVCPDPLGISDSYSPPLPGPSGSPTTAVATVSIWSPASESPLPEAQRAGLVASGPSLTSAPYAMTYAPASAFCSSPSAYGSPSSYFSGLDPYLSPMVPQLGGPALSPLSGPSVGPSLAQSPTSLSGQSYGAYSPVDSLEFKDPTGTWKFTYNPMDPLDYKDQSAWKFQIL
# SPIB, sequence (Q01892 whole entry): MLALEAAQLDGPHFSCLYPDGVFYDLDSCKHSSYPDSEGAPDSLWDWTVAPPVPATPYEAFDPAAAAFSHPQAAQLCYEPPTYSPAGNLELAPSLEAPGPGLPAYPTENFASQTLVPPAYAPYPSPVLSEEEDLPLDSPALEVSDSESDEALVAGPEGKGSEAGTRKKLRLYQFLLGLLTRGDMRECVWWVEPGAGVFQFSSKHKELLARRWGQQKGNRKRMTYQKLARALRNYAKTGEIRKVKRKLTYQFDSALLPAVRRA
# ETV1, sequence (P50549 whole entry): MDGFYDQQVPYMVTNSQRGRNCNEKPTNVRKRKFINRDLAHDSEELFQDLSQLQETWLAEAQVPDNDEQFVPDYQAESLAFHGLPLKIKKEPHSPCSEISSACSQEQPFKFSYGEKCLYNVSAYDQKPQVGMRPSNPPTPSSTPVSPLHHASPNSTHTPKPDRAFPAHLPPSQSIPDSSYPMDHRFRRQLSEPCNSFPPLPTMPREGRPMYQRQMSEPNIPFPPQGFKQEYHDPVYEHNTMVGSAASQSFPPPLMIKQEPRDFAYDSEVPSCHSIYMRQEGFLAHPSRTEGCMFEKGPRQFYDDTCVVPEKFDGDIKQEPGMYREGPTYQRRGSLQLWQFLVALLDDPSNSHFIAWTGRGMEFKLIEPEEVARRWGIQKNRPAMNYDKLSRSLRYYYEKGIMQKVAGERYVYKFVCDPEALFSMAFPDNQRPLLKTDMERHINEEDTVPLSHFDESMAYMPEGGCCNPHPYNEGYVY
# ETV5, sequence (P41161 whole entry): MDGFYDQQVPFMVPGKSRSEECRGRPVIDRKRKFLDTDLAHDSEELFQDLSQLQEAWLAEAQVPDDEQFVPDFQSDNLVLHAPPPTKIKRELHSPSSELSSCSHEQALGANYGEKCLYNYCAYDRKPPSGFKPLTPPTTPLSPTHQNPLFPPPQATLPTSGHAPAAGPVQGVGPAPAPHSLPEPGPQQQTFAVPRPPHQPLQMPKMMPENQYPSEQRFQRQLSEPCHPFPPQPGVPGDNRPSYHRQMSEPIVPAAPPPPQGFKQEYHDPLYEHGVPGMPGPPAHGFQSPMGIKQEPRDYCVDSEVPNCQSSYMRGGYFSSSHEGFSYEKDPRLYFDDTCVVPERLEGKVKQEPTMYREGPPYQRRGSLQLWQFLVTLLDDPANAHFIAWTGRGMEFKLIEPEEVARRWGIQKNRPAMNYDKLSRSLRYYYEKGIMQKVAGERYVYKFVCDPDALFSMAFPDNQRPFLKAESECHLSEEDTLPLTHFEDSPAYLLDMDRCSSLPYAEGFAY
# HSF1, sequence (Q00613 whole entry): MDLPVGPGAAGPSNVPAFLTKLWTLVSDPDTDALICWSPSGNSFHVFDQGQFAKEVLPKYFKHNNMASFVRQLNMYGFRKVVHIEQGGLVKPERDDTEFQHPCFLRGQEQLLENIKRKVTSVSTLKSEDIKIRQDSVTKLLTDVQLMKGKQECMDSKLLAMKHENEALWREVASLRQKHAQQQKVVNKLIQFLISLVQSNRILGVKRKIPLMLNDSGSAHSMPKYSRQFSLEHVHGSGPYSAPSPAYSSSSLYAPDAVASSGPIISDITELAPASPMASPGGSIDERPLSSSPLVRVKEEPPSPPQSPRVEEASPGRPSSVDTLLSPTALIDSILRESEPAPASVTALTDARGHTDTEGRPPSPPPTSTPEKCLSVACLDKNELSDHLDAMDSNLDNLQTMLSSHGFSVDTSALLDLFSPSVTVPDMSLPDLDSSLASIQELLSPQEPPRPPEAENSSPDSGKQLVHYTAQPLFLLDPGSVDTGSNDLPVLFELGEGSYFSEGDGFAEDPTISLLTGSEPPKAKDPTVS
# ELF1, sequence (P32519 whole entry): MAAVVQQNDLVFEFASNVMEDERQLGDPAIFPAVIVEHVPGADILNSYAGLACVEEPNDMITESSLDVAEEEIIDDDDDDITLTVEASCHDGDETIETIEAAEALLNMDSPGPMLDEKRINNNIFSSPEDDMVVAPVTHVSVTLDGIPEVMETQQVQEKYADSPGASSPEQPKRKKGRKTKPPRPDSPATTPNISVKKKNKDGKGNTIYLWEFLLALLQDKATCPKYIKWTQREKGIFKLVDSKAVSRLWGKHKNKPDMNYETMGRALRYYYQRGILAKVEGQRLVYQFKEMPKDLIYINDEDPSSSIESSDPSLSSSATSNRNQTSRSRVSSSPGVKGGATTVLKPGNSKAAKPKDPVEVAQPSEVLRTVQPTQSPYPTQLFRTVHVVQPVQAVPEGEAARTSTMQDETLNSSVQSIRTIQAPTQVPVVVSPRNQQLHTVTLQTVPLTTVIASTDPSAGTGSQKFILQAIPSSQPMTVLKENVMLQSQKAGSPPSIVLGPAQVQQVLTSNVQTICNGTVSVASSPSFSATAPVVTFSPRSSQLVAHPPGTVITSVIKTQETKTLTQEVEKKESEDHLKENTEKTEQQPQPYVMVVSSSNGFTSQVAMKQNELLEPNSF
sequence,measurement,setting,value
ACATAA,binding signal,FLI1,"1.01 fold enrichment (6-mer frequency, TF over GST control)"
same,binding signal,ELK1,"1.09 fold enrichment (6-mer frequency, TF over GST control)"
same,binding signal,GABPA,"1.08 fold enrichment (6-mer frequency, TF over GST control)"
same,binding signal,ERG,"1.17 fold enrichment (6-mer frequency, TF over GST control)"
same,binding signal,ELF1,"1.13 fold enrichment (6-mer frequency, TF over GST control)"
same,binding signal,EHF,"1.1 fold enrichment (6-mer frequency, TF over GST control)"
same,binding signal,SPI1,"1.08 fold enrichment (6-mer frequency, TF over GST control)"
same,binding signal,SPIB,"1.1 fold enrichment (6-mer frequency, TF over GST control)"
same,binding signal,ELK3,"1.11 fold enrichment (6-mer frequency, TF over GST control)"
same,binding signal,FEV,"1.04 fold enrichment (6-mer frequency, TF over GST control)"
same,binding signal,ETV5,"1.13 fold enrichment (6-mer frequency, TF over GST control)"
same,binding signal,HSF1,"1.2 fold enrichment (6-mer frequency, TF over GST control)"
same,binding signal,SPIC,"1.19 fold enrichment (6-mer frequency, TF over GST control)"
same,binding signal,ELF4,"1.09 fold enrichment (6-mer frequency, TF over GST control)"
same,binding signal,ELK4,"1.14 fold enrichment (6-mer frequency, TF over GST control)"
same,binding signal,ETV2,"1.15 fold enrichment (6-mer frequency, TF over GST control)"
same,binding signal,ELF3,"1.17 fold enrichment (6-mer frequency, TF over GST control)"
same,binding signal,CRX,"1.34 fold enrichment (6-mer frequency, TF over GST control)"
same,binding signal,ETV1,"1.07 fold enrichment (6-mer frequency, TF over GST control)"
